Data from PubChem BioAssay (NCI).
The panel holds about 83,000 compounds, 20% with a hit somewhere; the sample as a whole holds those more often.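 Treatment: one concentration, 48 hours, 96-well format. Scoring: percent growth, with anything below 10 considered active.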 Calls of active or inactive are those of the source.

How the values were obtained:
Experiment in all cases: NCI-60 one-dose screen, 48 h (100 = growth as untreated, 0 = no growth, -100 = all killed)
Details in all cases: 10 µM unless noted
[1] = test system: NCI-H23 lung
[2] = test system: NCI-H226 lung
[3] = test system: NCI-H322M lung
[4] = test system: HOP-62 NSCLC
[5] = test system: NCI-H460 lung
[6] = test system: HOP-92 NSCLC
[7] = test system: NCI-H522 lung
[8] = test system: A549/ATCC NSCLC
[9] = test system: 786-0 renal
[10] = test system: COLO 205 colon

Measured: growth

CCOC(=O)N[C@H]1CCc2c(Br)c(OC)c(OC)c(OC)c2-c2ccc(SC)c(=O)cc21
inactive: [1] 31.2% | [2] 10.3% | [3] 35.3% | [4] 34.9% | [7] 13.2% | [8] 20.9%
active: [5] -7.92% | [6] -4.54% | [9] 9.3% | [10] 5.51%

CC(CC1CCCCC1)NCc1ccccc1 (stereo not given)
inactive: [1] 85.7% | [2] 101% | [3] 95% | [4] 102% | [5] 105% | [6] 80.1% | [7] 94.6% | [8] 98.2% | [9] 99.9% | [10] 103%

COC(=O)C12CC(NC(=O)c3csc([C@@H](C[C@H](C(C)C)N(C)C(=O)[C@@H](NC(=O)[C@H]4CCCCN4C)C4CC4)OC(C)=O)n3)(C1)C2
inactive: [1] 29.4% | [2] 14.6% | [3] 45% | [6] 18.7% | [8] 13% | [9] 24.5%
active: [4] 6.31% | [5] 7.21% | [7] -4.14% | [10] -64.5%

C/C(=C\c1ccn(-c2ccc(N)cc2)n1)[C@@H]1C[C@@H]2O[C@]2(C)CCC[C@H](C)[C@H](O)[C@@H](C)C(=O)C(C)(C)[C@@H](O)CC(=O)O1
active: [10] 1.88%
inactive: [1] 26.1% | [2] 31.7% | [3] 18.6% | [4] 44.7% | [5] 13.3% | [6] 48.7% | [7] 18.6% | [8] 29.8% | [9] 20.2%

N#C[Se]Cc1cc(-c2ccccc2)n(-c2ccc(S(N)(=O)=O)cc2)n1
active: [1] -18% | [2] -29.1% | [3] -5.66% | [4] -87.3% | [5] -56.8% | [6] -61.3% | [7] -7.38% | [8] -33.1% | [9] -24.7% | [10] -83.4%

C=CC1=C[C@@H]2[C@@H]3O[C@]4(CC[C@H](O4)[C@@H](C)C[C@@H](O)C3=O)C[C@H](O)C3=NCC[C@@]32CC1
active: [1] -34.6% | [2] -29.2% | [3] -23.4% | [4] -20.3% | [5] -28.9% | [6] -22.3% | [7] -33.5% | [8] -3.33% | [9] -28.3% | [10] -25.6%

C[C@@]12CC[C@@H](O)C[C@@H]1CC[C@H]1[C@H]2CC[C@@]2(C)[C@H](c3ccc(=O)oc3)CC[C@@]12O
active: [1] -50% | [2] -91.9% | [3] -45.3% | [4] -75.3% | [5] -78.7% | [6] -13.1% | [7] -26% | [8] -61.9% | [9] -51.1% | [10] -68.1%

CC(=O)O[C@H](C[C@H](C(C)C)N(C)C(=O)[C@@H](NC(=O)[C@H]1CCCCN1C)C(C)C)c1nc(C(=O)N[C@@H](Cc2ccccc2)C[C@H](C)C(=O)O)c(C)s1
inactive: [1] 35.9% | [2] 52.6% | [3] 52.8% | [4] 32.1% | [6] 25.6% | [8] 11.9% | [9] 26.1%
active: [5] 7.72% | [7] -4.18% | [10] -62.6%

OCCCCCNC1CCCCC1
inactive: [1] 97.3% | [2] 98.9% | [3] 99% | [4] 111% | [5] 109% | [6] 96.1% | [7] 67.8% | [8] 107% | [9] 99.5% | [10] 112%

CCOC(=O)c1c(C)n(Cc2ccccc2)c2cc(CN(C)C)c(O)cc12
active: [6] 8.81%
inactive: [1] 57.2% | [2] 91.3% | [3] 41.8% | [4] 47.9% | [5] 53.4% | [7] 77.9% | [8] 79.5% | [9] 57.8% | [10] 58%

CCn1c2ccccc2c2cc(C(=O)c3ccc(C)c4ccccc34)ccc21
active: [1] 5.37% | [4] 9.22% | [7] 0.105% | [8] 6.07% | [10] -16.3%
inactive: [2] 32.8% | [3] 28.1% | [5] 10.6% | [6] 40.6% | [9] 17.6%

CC(=O)O[C@H](C[C@H](C(C)C)N(C)C(=O)[C@@H](NC(=O)[C@H]1CCCCN1C)C(C)C)c1nc(C(=O)N[C@@H](Cc2ccccc2)C[C@H](C)C(=O)O)c(C(C)C)s1
active: [5] 6.51% | [7] -21.1% | [8] 8.67% | [10] -60%
inactive: [1] 22.9% | [2] 58.9% | [3] 35.8% | [4] 20% | [6] 51.5% | [9] 16%
